Among all 53,000 sequences or so, about 3,700 (7%) were called active.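 The calls were made as follows: active = gene knockdowns whose robust z-score for IL-1 alpha signal is at least 2 or at most -2, so actives lie on both sides; inactive = the rest.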 Shown is part of a subset that was picked to be rich in actives.

A short description of the experiment: Components of the Cytosolic LPS Sensing Pathway: Gene Identification via Genome-wide siRNA Screen.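 Also: robust z of the log signal after scaling to non-targeting control siRNA wells of the plate.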 The following applies: RAW264.7 macrophages, IL-1a HTRF, actives lie on both sides, screened at 100 nM (by protocol), cells primed 5 h with Pam3CSK4 first. In a few lines: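 Supernatant IL-1a by HTRF from RAW264.7 cells primed with Pam3CSK4 (5 hours) and transfected with LipidA (24 hour) after 48h siRNA knockdown at 100 nM; cell viability checked with CellTiter-Glo.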
For the sequence GGUCAUACAUUUGUCAUCATT against Bend7, the z-score is -0.336 (inactive).

On to CCGUACAUAUGGUGAUCCATT against Rtn1, for which the z-score is -0.162 (inactive).

For GGGUUUAGAAAGAUGAAUGTT against Tbcel, the z-score was -0.189 (inactive).

In the case of GCCACAUUCUUCUCAACCUTT against Tas2r106, the z-score was -2.14 (active).

With GGCUUCAUUCGUAGGCCAUTT against Smcr8, the z-score is 1.64 (inactive).

For the sequence CCAUGACAAUGAAUAUCCUTT against Ms4a19, the z-score is -1.24 (inactive).

For the sequence GCAUGAGUUAGACCAUAAUTT against Phf12, the z-score is -2.59 (active).

In the case of GGCUACCUACAGCACCAACTT against Esyt1, the z-score is -1.58 (inactive).

For GGACAAUCAGUACCUUAACTT against Tex9, the z-score is -0.375 (inactive).

On to GCAUGUGUCAAGAUGUCUGTT against Tec, for which the z-score was 1.36 (inactive).

With GGAUUUAAUGGUAAAUCACTT against Relch, the z-score is 0.034 (inactive).

As to GCAUCCUUCACUCAAAUAUTT against Aspa, the z-score was 3.17 (active).

On to GCACGUGGAUCCUAACAAGTT against Exd1, for which the z-score was -1.84 (inactive).

Turning to GGGCAAUUUGGACUGUUUUTT against Jam3, the z-score is -0.973 (inactive).

Turning to GCUAUUGGAGGAAUGUAUCTT against Rasgrp4, the z-score was -1.51 (inactive).

Take “GGACUCAUCUUUAUUAUUCTT against Olfr393”: the z-score is -0.324 (inactive).

Turning to GGAAUAGUGAAGGUACUUUTT against Cer1, the z-score was 2.4 (active).

On to GGAAACUGGAUCAAACCAUTT against Smarcd3, for which the z-score was -0.707 (inactive).

As for GCUUUUAACAUCGAGUAAUTT against Top2b, the z-score was -0.627 (inactive).

For GGUCCCAGUCUAUGAAAACTT against Pym1, the z-score is 1.81 (inactive).

Turning to GCUGUUGGUUUCUACUCACTT against Adam21, the z-score was -0.0536 (inactive).

GGUGAUCUUAGAUUUGAUUTT against Qsox2: the z-score is -0.401 (inactive).

Regarding GGAUGUCUGACACAAGUGUTT against Olfr390, the z-score was 3.42 (active).

Take GGCCGUGAUGCUAGAGAACTT against Zfp661: the z-score was 0.131 (inactive).

In the case of GCAGUAUGGGACUAUGCUUTT against Cp, the z-score is -0.0969 (inactive).

With “GGAAAUCGAUUCUCAUGAUTT against St6gal2”, the z-score was 0.00146 (inactive).

Take CCAUUGAACAGCAGAUUGGTT against Atp7a: the z-score is 0.81 (inactive).

With GGUGAUGCUUCUUGGAGACTT against Rab37, the z-score is -0.59 (inactive).

Consider CCUAAUGUACACUAACUAUTT against Hsd17b14, for which the z-score is 1.84 (inactive).

On to CGCGCAGAUGCACCAGAUUTT against 2610028H24Rik, for which the z-score is 1.12 (inactive).

As to GCCUUAGGCCUUUGUUUCCTT against Tpgs2, the z-score is 0.124 (inactive).

On to GCUUACCAGAUUGUAUGUATT against Mrgpra1, for which the z-score was 0.533 (inactive).

Take GGUGAAGGUGAACAAGGACTT against Myh9: the z-score is 2.92 (active).

Turning to GCCCAAUCUACACAGACCATT against Slc7a13, the z-score is -0.939 (inactive).

On to GGAAGUGGAACACAUGAUCTT against Zfp346, for which the z-score is -0.449 (inactive).

As to GGAUCAUCUCCUCUACUCUTT against Olfr394, the z-score was -1.84 (inactive).

Consider CCCAAUUAGGCUAUGCUAATT against Amfr, for which the z-score was 2.27 (active).

With CCUUGACCCAGAUUGAGAATT against Xkr6, the z-score is 0.363 (inactive).

For GAUCAUCACAGAGGUCCAGTT against Fabp6, the z-score was 0.308 (inactive).

Regarding GGAGAAAGUUUUGGAAAAATT against Slc24a5, the z-score is -0.622 (inactive).

For the sequence “CCUCAUCGAUGCACUACCCTT against Lrfn4”, the z-score was -0.338 (inactive).

For the sequence GCUGCCAUUUCGCCAAUCUTT against Mfap4, the z-score is -2.65 (active).

In the case of GCACAUACAGCUUAACAAATT against Nktr, the z-score was 1.27 (inactive).

Regarding CCUAAUACCUUCAGUGUUCTT against Ptcd3, the z-score was 0.865 (inactive).

For CCCAUAACAUUGGUGAUUATT against Vmn1r235, the z-score was -0.205 (inactive).

Consider GGUCGACUUAAGAUAAUAATT against Itgb6, for which the z-score is -0.294 (inactive).

For the sequence CGUAUACUGUGAUUGAUAUTT against Lcn5, the z-score was -0.647 (inactive).

On to GGAUCUCUAUAGCAUCGUGTT against Col18a1, for which the z-score was 0.249 (inactive).

As for GCCUGAUCGAUACGUGAUCTT against Naaladl1, the z-score was 3.35 (active).

Regarding GGUCACCACUCCAUAUUCUTT against Vsir, the z-score was -0.561 (inactive).

Consider GGGACAAGUGACUGAAUUGTT against Dio3, for which the z-score was 0.408 (inactive).

Regarding CCCAGGCACUUGUUUACAGTT against Stim2, the z-score was -0.454 (inactive).

Regarding GCAACACGUACGAGCUCAATT against Pou2af1, the z-score was -0.926 (inactive).

As to CCGAUUGAAAUAUGAAUCCTT against Cuedc1, the z-score was 1.22 (inactive).

Take GGCCCUGUUGCUAUGUGUUTT against Map1s: the z-score is 2.06 (active).

As to GGACCUGCCCAAAUCUGAUTT against Fbxo40, the z-score is 0.307 (inactive).

For the sequence GGUCAUAGGUACGUAUCCGTT against Siglech, the z-score was -0.465 (inactive).

For GGCCCUUUGAGUCGUUCCUTT against Batf3, the z-score is 2.6 (active).

With CCUAACGGUCAGAAGUUGATT against Ccng1, the z-score was 0.39 (inactive).

Take GCAACCUGUCCCUUCUUGATT against Olfr225: the z-score is 1.53 (inactive).

Regarding GGACAGAAUUGAAAUGCCUTT against Ropn1l, the z-score is -2.08 (active).

GCCAGUUUUGGUAUCCCGUTT against Lpcat2: the z-score is -1.2 (inactive).

With CGUCGUGGUUGGUAUGUAATT against Sacs, the z-score is -1.18 (inactive).

Turning to GGUUUCCAUAUUUGGAUCCTT against Dhx40, the z-score was 0.0331 (inactive).

For the sequence CCACAUAUAUCAACAAGCUTT against Olfr916, the z-score is -0.257 (inactive).

On to CGACUCCAUGUGGACUUAUTT against Gca, for which the z-score is -1.16 (inactive).

For the sequence GCUUAUAAUGGCAAUAUUGTT against Nvl, the z-score was 0.275 (inactive).

As to CGACUCUUGCCUGUUCGUGTT against Adamtsl5, the z-score is -2.48 (active).

Turning to GGACUGAGAACCAAAGCUGTT against D630044L22Rik, the z-score is -3.15 (active).

As for CCUACGUGAUAUCCUUUUATT against Vrk1, the z-score was 0.0128 (inactive).

On to GGUUGUACCUACAACAGAUTT against Tiprl, for which the z-score is -0.773 (inactive).

For the sequence GGGACUAAGAUGAAGCUGATT against Fam43a, the z-score was -2.18 (active).

For GGUACUACAAGCUAGCUGUTT against Scd4, the z-score was -0.114 (inactive).

Consider CGGUGAUCAAAGAUAAGAATT against Zkscan5, for which the z-score is -0.936 (inactive).

For the sequence “CCACUACAACAACACUUAUTT against Keg1”, the z-score was 0.84 (inactive).

For the sequence GGAAGUAGGAUGAUGUUGGTT against Hmga1, the z-score was -2.08 (active).

Regarding GCAUCUACCAUGGAAAUAUTT against Clcn7, the z-score was 0.053 (inactive).

Regarding GGAGGAACUCCUAAAGAAGTT against Galntl5, the z-score was -0.511 (inactive).

Turning to “GCUUUAUGAGUUCACGGAGTT against Prkab2”, the z-score is 1.02 (inactive).

For GGAAGAGAAAACAACAGUUTT against Phactr4, the z-score is -1.26 (inactive).

For the sequence GGUGGAGAUUAUUCAUGUUTT against Dpp8, the z-score is 2.31 (active).

Turning to GGAACAUCCAUGUAUUCAATT against Ube2l3, the z-score was 0.76 (inactive).

In the case of GGAAGUCAAGAAAGUGGCCTT against H1f0, the z-score is -0.294 (inactive).

Turning to GGUGACCAGCAAGUCAUGCTT against Chrdl1, the z-score was -0.663 (inactive).

As to GGAAAGAUAGAAGACAAACTT against Spry4, the z-score was -0.0777 (inactive).

Turning to GGCAAGAAGUGUGAUGAACTT against Kansl3, the z-score was -2.81 (active).

With GCAAUAAUCGUUCUCAAAATT against Prkab1, the z-score was 1.5 (inactive).

As to CCGAGAUAUGAAUCAAAUUTT against Wars, the z-score is 2.19 (active).

On to GGUCCAAAGAAAGACCCAUTT against Cypt4, for which the z-score was -0.131 (inactive).

As for CCCAGAAUUGAACUAAAAATT against Mrpl32, the z-score is -0.488 (inactive).

On to GGCUGAGAAAACCAAAGGGTT against Cfdp1, for which the z-score was 1.9 (inactive).

Consider GGGAUUUGUUGUCUAAGAUTT against Mapk10, for which the z-score is -0.54 (inactive).

Take GGGCACACGUACCAACUAUTT against Mib2: the z-score was -0.458 (inactive).

Regarding GGAAUGGACAAAAUGAUUCTT against Cct4, the z-score is 1.53 (inactive).

On to GCGAGAUUCUUAAAGAAAUTT against Brdt, for which the z-score was 0.645 (inactive).

Regarding GGUGGAUAUUCCAUCUAUUTT against Snx14, the z-score is 2.76 (active).

Turning to GACUGCUUCCUUCUGACUGTT against Olfr399, the z-score is -0.575 (inactive).

Turning to GGACAAGGCUGCUACUUCATT against Pou6f2, the z-score was 1.74 (inactive).

Take GGCUGUCUUCUGAUCAAUUTT against Adamts3: the z-score was 2.42 (active).

For the sequence CGAUUGACUUAAGAUUCAGTT against Hlf, the z-score is -0.612 (inactive).

GGUCCCAGUCAUUAUCCACTT against Gdap1l1: the z-score was 2.43 (active).

As for GGUACCUGAGUCCAUCUCATT against Sntb1, the z-score was -0.219 (inactive).

Consider GGUAUACAUGCUUCUCUCUTT against Olfr610, for which the z-score is -0.569 (inactive).

Turning to GGAUGCAUGAGAAAUGUUATT against Tbc1d14, the z-score is -0.0572 (inactive).

For GGAGAAAGGCAUCUUCAAATT against Spdef, the z-score was 0.0302 (inactive).

Regarding GGCAUUUUUCUUAGUGAUCTT against Olfr1277, the z-score is -2.04 (active).

Consider GGAGCCUCAGGUCCAAAUGTT against Fancd2os, for which the z-score is 1.89 (inactive).

With GGGAAGAAAGGAUGGGAAATT against Fev, the z-score was 0.355 (inactive).

The values are drawn from PubChem BioAssay AID1508600 (Functional Genomics Laboratory (NCATS/FGL), 2020).
